Screening results (PubChem BioAssay)
A selection: hits, their analogues and other compounds. The true share with any hit is near 9.3%.
NPC1 prom act = qHTS Assay for NPC1 Promoter Activators. Huh7 NPC1 promoter luciferase reporter, 24 h. Potency, µM (doses to about 9.22 µM), without a hit: at the top dose activation, most hits filed as activators. 320,000 compounds, 2.4% hits. AID 485313, 2010; also: % of control where 0% means no effect; nearly all actives have a fitted effect of over 60% in size
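Stably transfected Huh7 (NPC1 promoter→luciferase), 1500 cells/well in Opti-MEM + 10% FBS, 2 h settle, then compound 24 h at 37 °C. Luminescence after 10 min with Amplite reagent.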
ELG1 genotoxic = qHTS screen for small molecules that induce genotoxicity in human embryonic kidney (HEK293T) cells expressing luciferase-tagged ELG1; HEK293T ELG1-luciferase reporter, luminescence, 16 h; Potency, µM (titrated, usually from 46 µM), for inactives: top-dose activity change, positive = activation, hits mostly activators; 330,000 compounds, 1.3% hits; AID 504466, 2011; also: % of control where 0% means no effect; nearly all actives have a fitted effect of over 60% in size
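Reporter readout depends on ELG1 protein level, which increases with genetic stress. After 16 hr compound exposure at 37 °C, luciferase activity was quantified using ONE-Glo.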
SMN2 splice up = qHTS Assay for Enhancers of SMN2 Splice Variant Expression. Potency, µM (doses to about 46.1 µM), for inactives: at the highest dose activity change, positive = activation, most hits filed as activators. 210,000 compounds, 2.8% hits. HEK293 SMN2-luciferase splicing reporter, luminescence, 30-36 h; also: % of control where 0% means no effect; nearly all actives have a fitted effect of over 55% in size
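HEK293 cells carry an SMN2 minigene-luciferase reporter in which exon 7 inclusion puts luciferase in frame. Cells were seeded at 2000 cells/well, attached for 10-12 hours, then exposed to compounds for 30-36 hours at 37C before ONE-Glo luminescence.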
ELG1 repair inh = qHTS screen for small molecules that inhibit ELG1-dependent DNA repair in human embryonic kidney (HEK293T) cells expressing luciferase-tagged ELG1; HEK293T ELG1-luciferase reporter, luminescence, 16 h; DNA damage induced by 5-fluorouridine; Potency, µM (top dose mostly 46.1 µM), for the others: at the top dose activity change, negative = inhibition, actives largely listed as inhibitors; 330,000 compounds, 2.3% hits; AID 504467, 2011; also: % is scaled to controls: 0 for no effect and ±100 for the full control effect; nearly all actives have a fitted effect of over 55% in size
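In this reporter screen, reduction of luminescence relative to DMSO vehicle indicated activity. Compounds and 5-fluorouridine were added together to 2,000 cells per well, incubated for 16 hr at 37 °C, then developed with ONE-Glo.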
FLuc modulator = qHTS profiling assay for firefly luciferase inhibitor/activator using purifed enzyme and Km concentrations of substrates (counterscreen for miR-21 project); Potency, µM (top dose mostly 57.5 µM), inactives show at the highest dose activity change, negative = inhibition, hits mostly inhibitors; purified FLuc, Km substrates, luminescence inhibition; 360,000 compounds, 6.9% hits; Luciferin 4-monooxygenase (Photinus pyralis), P08659;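 also: plate controls were vehicle for no effect and reference inhibitor for full effect; nearly all actives have a fitted effect of over 55% in size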
Target sequence (P08659 whole entry, looked up): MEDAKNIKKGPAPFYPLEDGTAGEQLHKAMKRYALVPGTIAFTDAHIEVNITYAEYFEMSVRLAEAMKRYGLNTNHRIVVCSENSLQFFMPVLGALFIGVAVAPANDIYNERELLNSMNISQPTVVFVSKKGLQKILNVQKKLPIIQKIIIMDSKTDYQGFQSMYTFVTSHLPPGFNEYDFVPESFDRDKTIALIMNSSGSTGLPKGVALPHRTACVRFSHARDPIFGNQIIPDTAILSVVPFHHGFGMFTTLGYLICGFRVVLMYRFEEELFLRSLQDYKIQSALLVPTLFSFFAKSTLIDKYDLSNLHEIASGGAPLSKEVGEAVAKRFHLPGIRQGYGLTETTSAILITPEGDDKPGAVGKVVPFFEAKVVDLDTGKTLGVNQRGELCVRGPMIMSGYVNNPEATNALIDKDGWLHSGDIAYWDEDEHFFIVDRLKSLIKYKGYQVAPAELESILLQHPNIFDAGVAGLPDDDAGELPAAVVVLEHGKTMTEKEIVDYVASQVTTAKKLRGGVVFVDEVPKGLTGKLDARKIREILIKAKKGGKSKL
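Biochemical qHTS of compounds, final roughly 60 µM downward over six points, against 10 nM purified firefly luciferase using Km concentrations of substrates (10 uM D-luciferin, 10 uM ATP) in Tris acetate pH 7.5 buffer; luminescence output.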
Rab9 prom act = qHTS Assay for Rab9 Promoter Activators; Huh7 Rab9 promoter-luciferase reporter, luminescence, 24 h; Potency, µM (series often up to 9.22 µM), for the others: at the top dose activation, negative = inhibition, most hits filed as activators; 320,000 compounds, 2.8% hits; also: % of control where 0% means no effect; nearly all actives have a fitted effect of over 60% in size
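Cell-based reporter: Huh7 stable for Rab9 promoter-driven luciferase, plated in reduced-serum medium with 10% FBS at 1500 cells/well, compound-treated 24 h at 37 °C, luminescence read after 10 min reagent.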
* hit, by the source's call; ? = inconclusive; nt = no result given; [ ] = remark or other dose. Calls follow the shape of the dose curve; as a rule, active = well fitted curve in the direction sought with a large enough effect; inconclusive = small, poorly fitted or top-dose-only effect, or another doubt; inactive = no such curve, though single readings can be large; an effect the other way counts as inactive or inconclusive. Potency is read from the fitted curve at half-maximal effect.

SMILES	NPC1 prom act	ELG1 genotoxic	SMN2 splice up	ELG1 repair inh	FLuc modulator	Rab9 prom act
CC(=O)c1ccc(NC(=O)/C(Cl)=C/c2ccccc2)cc1	3.5µM*	8.2µM*	?	?	0.95µM*	4µM*
CC(C)(C)OC(=O)NC1CCN(S(=O)(=O)c2ccc3c(c2)OCCO3)CC1	0%	-7%	nt	-1%	5%	3%
CNc1nc(Nc2ccc(Br)cc2)nc(N)c1[N+](=O)[O-]	?	?	11%	?	-4%	3.5µM*
Cc1ccccc1NC(=O)Cn1cnc2c(oc3nc4c(cc32)CCCC4)c1=O	1%	6%	nt	16%	-14%	10%
CCN(CC)S(=O)(=O)c1cccc(NC(=O)c2cc3ccccc3o2)c1	0%	-4%	-19%	?	12µM*	9%
CCn1c(SCC(=O)c2ccccc2)nnc1-c1cccc(Cl)c1	nt	nt	-13%	nt	?	nt
O=C(N/N=C/c1ccc(Br)s1)c1cccs1	?	2%	nt	?	15µM*	?
O=C(NCCC1=CCCCC1)c1ccc2c(c1)ncn2-c1ccc(F)c(F)c1	nt	nt	nt	nt	-13%	nt
COc1cccc(/C=N/NC(=O)c2[nH]c(C)c(C(=O)N/N=C/c3cccc(OC)c3)c2C)c1	5%	-5%	-28%	21µM*	?	10%
CCn1nc(C(C)C)cc1C(=O)N1CCCC(CO)(Cc2ccc(F)cc2F)C1 (configuration not stated)	-1%	-6%	nt	?	2%	-14%
Cc1cccc(C(C)C)c1NC(=O)CN1C(=O)NC(Cc2ccccc2)C1=O (configuration not stated)	2%	-3%	nt	-27%	5%	-3%
C=CCOc1ccc(/C=C/C(C)=N\O)cc1	2.8µM*	?	nt	?	6.7µM*	2.8µM*
COc1cccc(-c2ccc(NC(=O)C3CCCN(CCCn4nc(C)cc4C)C3)cc2)c1 (configuration not stated)	7%	2%	nt	?	?	-5%
COc1ccc(CN(C)CC(=O)Nc2cc(OC)c([N+](=O)[O-])cc2C)c(OC)c1	-3%	-9%	-38%	16µM*	5%	-7%
COc1ccc(-c2c(C)nn(-c3ccccc3)c2N)cc1	?	?	?	?	21µM*	?
Cc1ccsc1C(=O)OCC(=O)Nc1ccc(Cl)cn1	nt	14%	nt	?	nt	nt
O=C(NCc1ccco1)c1cc(-c2ccc3c(c2)OCO3)on1	2.5µM*	?	?	?	?	4µM*
O=[N+]([O-])c1cc2c(cc1/C=N/Nc1nc(Nc3ccccc3)nc(N3CCCCC3)n1)OCO2	19%	9%	-5%	6%	2.1µM*	25%
CC1CCN(C(=O)COC(=O)c2cccc(NS(=O)(=O)c3ccccc3)c2)CC1	1%	1%	nt	-1%	17µM*	-4%
O=S1(=O)N=C(Nc2ccc(N3CCOCC3)c(Cl)c2)c2ccccc21	?	?	13µM*	6%	5.4µM*	3.5µM*
CCOC(=O)c1ccc(NC(=O)CSc2nc(N3CCOCC3)nc(N3CCOCC3)n2)cc1	-6%	?	nt	?	4%	3%
COc1cc(/C=N/NC(=S)N/N=C/c2cc(OC)c(OC)c(OC)c2)cc(OC)c1OC	25%	?	4.5µM*	?	0.21µM*	20%
Nc1nc(CN2CCN(c3ccccc3F)CC2)nc(Nc2ccc3c(c2)OCCO3)n1	-1%	-12%	-20%	23µM*	5%	-11%
O=C(c1ccco1)N1CCN(Cc2c(Cl)cccc2Cl)CC1	?	?	nt	?	27µM*	3.2µM*
CC(=O)Nc1ccc(NC(=O)c2ncoc2-c2ccco2)cc1	nt	nt	nt	nt	19µM*	nt
SMILES	NPC1 prom act	ELG1 genotoxic	SMN2 splice up	ELG1 repair inh	FLuc modulator	Rab9 prom act
Cc1cc(N2CCN(Cc3ccccc3)CC2)n2nc(C)c(-c3ccccc3)c2n1	-1%	-4%	-25%	?	0%	-6%
O=C(O)c1ccc(/C=C/c2nc3ccccc3c(=O)[nH]2)cc1	12%	-3%	nt	8%	15µM*	-5%
CN(C)CCCc1cc(C(=O)Nc2ccc(-c3ccncc3)cc2)ccc1O	2%[46.1 µM]	nt	-2%	nt	nt	-8%[46.1 µM]
Cn1ccnc1SCC(=O)Nc1ccc(Oc2ccccc2)cc1	?	?	-7%	?	13µM*	11%
COc1ccc(/C=C/c2ccncc2)c2ccccc12	nt	nt	3%	nt	-6%	nt
CN=c1scc(-c2ccccc2F)n1/N=C/c1ccc[nH]1	-41%	-17%	-110%	?	0.027µM*	-30%
Cc1ccccc1C(=O)NC1CCCCCCC1	2.8µM*	16µM*	nt	?	12µM*	2.5µM*
COc1ccccc1N1CCN(/N=C/c2ccc([N+](=O)[O-])cc2)CC1	?	-5%	nt	?	15µM*	4µM*
O=S(=O)(Nc1ccc(N2CCOCC2)cc1)c1ccc(F)cc1F	-4%	-3%	0%	-18%	-1%	2%
CCCNC(=O)c1cnn2c(C(F)F)cc(-c3ccccc3)nc12	nt	nt	-13%	nt	4%	nt
CC12CCC(C)(c3nc4ccccc4nc31)C2(C)C	-2%	-2%	-1%	0%	0%	-3%
Cc1c(C)n(CCc2ccccc2)c2ncnc(NCCO)c12	3.5µM*	?	nt	?	17µM*	1.8µM*
COc1cc(C[C@@H]2C(=O)OC[C@H]2Cc2ccc(OC)c(OC)c2)ccc1O	-31%	1%	nt	1%	-1%	-35%
O=C(/C=C/c1ccc([N+](=O)[O-])cc1)Nc1ncc([N+](=O)[O-])s1	0.05µM*	?	0.5µM*	?	0.12µM*	0.79µM*
COc1ccc2cc3cc(C(=O)N4CCN(c5ccccn5)CC4)oc3nc2c1	-5%	-5%	nt	-4%	19µM*	0%
COc1ccccc1OCCC(=O)Nc1ccc2c(c1)OCO2	nt	1%	nt	-11%	nt	nt
CCN1CCCC1CNC(=O)C1CCN(C(=O)c2cc3sccc3n2Cc2ccc(F)cc2)CC1 (configuration not stated)	-3%	5%	12%	19%	-1%	-1%
COc1cccc(C2=CC(=O)C[C@H](c3ccc(Cl)cc3)C2)c1OC	-1%	0%	nt	21µM*	0%	-3%
N#Cc1ccc(S(=O)(=O)N2CCC(Oc3cccc(C(F)(F)F)c3)CC2)cc1	nt	nt	-1%	nt	-5%	nt
CC1/C(=N/O)CC(c2ccccc2)NC1c1ccccc1 (configuration not stated)	1%	-6%	-20%	-3%	1%	-1%
COc1cc(/C=C2\SC(=S)N(NC(=O)c3cccnc3)C2=O)ccc1O	-1%	-2%	nt	?	17µM*	-1%
Cc1cccc(NC(=O)Nc2ccc(C)c(C)c2)n1	?	?	?	?	2.1µM*	?
O=C(NC1CC1)c1cccc(NC(=O)c2cnn(-c3ccccc3)n2)c1	nt	-4%	nt	12µM*	nt	nt
